For 14 compounds, growth results are on record in PubChem BioAssay (NCI).

Compounds without any hit were thinned out: in the full panel of roughly 83,000, 20% have a hit.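 A percent growth of 40 corresponds to 60% growth inhibition; 0 means no net growth; -100 means all cells died. Active threshold: below 10.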 Values without a mark were called inactive. Active and inactive are the calls of the source.

Some test systems named below: SR leukemia; OVCAR-8 ovarian; OVCAR-5 ovarian; OVCAR-4 ovarian; SK-OV-3 ovarian; IGROV1 ovarian; OVCAR-3 ovarian; HS 578T breast; NCI/ADR-RES ovarian; RPMI-8226 leukemia.
Holding throughout (test): NCI-60 one-dose screen, 48 h (100 = growth as untreated, 0 = no growth, -100 = all killed)
Details in all cases: 10 µM unless noted

Regarding `O=[N+]([O-])c1ccc(Oc2ccccc2Cl)c([N+](=O)[O-])c1`, the growth in the experiment with SR leukemia was 1.58% (active); in the experiment with OVCAR-8 ovarian, 93.2%; in the experiment with OVCAR-5 ovarian, 116%; with OVCAR-4 ovarian, 56.4%; in the experiment on SK-OV-3 ovarian, 99.8%; in the experiment with IGROV1 ovarian it was 104%. For the same compound, the growth was 94.1% in the experiment on OVCAR-3 ovarian, 77.7% in the experiment on HS 578T breast and 72.7% with NCI/ADR-RES ovarian.

With `Cc1oc2c(C)c3oc(=O)cc(C)c3cc2c1CCl`, the growth with SR leukemia was -10% (active); in the experiment on OVCAR-8 ovarian it was 87.1%; in the experiment on SK-OV-3 ovarian it was 89.1%; with IGROV1 ovarian it was 94.3%; with OVCAR-3 ovarian it was 61.6%; with HS 578T breast, 77.6%. In addition, the growth with NCI/ADR-RES ovarian was 83.7%.

Regarding `O=C(NNc1ccccc1)OCc1ccccc1`, the growth in the experiment on SR leukemia is 47.1%; in the experiment on OVCAR-8 ovarian it was 61.4%; in the experiment on OVCAR-5 ovarian, 53.1%; in the experiment with OVCAR-4 ovarian, 112%; with SK-OV-3 ovarian it was 105%; with IGROV1 ovarian, 58.7%. Besides, the growth in the experiment on OVCAR-3 ovarian was 91.4%; in the experiment with HS 578T breast, 91.8%.

Consider `CCCCCCCCC(=O)OCCCC(CCC(CCC1CCCO1)OC(=O)CCCCCCCC)OC(=O)CCCCCCCC` (centres undefined), for which the growth is 112% in the experiment on RPMI-8226 leukemia; 103% in the experiment with OVCAR-8 ovarian; 99.5% in the experiment with OVCAR-5 ovarian; 102% in the experiment with OVCAR-4 ovarian; 96.4% with SK-OV-3 ovarian; 107% in the experiment on IGROV1 ovarian. Also, the growth in the experiment on OVCAR-3 ovarian is 110%; in the experiment with HS 578T breast, 97.1%; in the experiment with NCI/ADR-RES ovarian, 103%.

In the case of `CC(CSc1n[nH]c(=S)s1)c1ccccc1` (centres undefined), the growth was 84.5% with SR leukemia; 109% in the experiment with OVCAR-8 ovarian; 127% with OVCAR-5 ovarian; 94.1% in the experiment on OVCAR-4 ovarian; 102% in the experiment on SK-OV-3 ovarian; 110% in the experiment with IGROV1 ovarian. The growth was 117% in the experiment on OVCAR-3 ovarian, 108% in the experiment with HS 578T breast and 114% in the experiment on NCI/ADR-RES ovarian.

As for `O=C1C=CC(=O)N1c1ccccc1`, the growth in the experiment on SR leukemia is 45.2%; in the experiment with OVCAR-8 ovarian, 99.5%; with OVCAR-5 ovarian, 96.4%; with SK-OV-3 ovarian it was 109%; in the experiment on IGROV1 ovarian, 105%; in the experiment on OVCAR-3 ovarian, 1.28% (active). The growth in the experiment on HS 578T breast was 103%; with NCI/ADR-RES ovarian, 97.7%.

Consider `Oc1ccc2ccccc2c1N=Nc1ccccn1`, for which the growth is 8.18% (active) in the experiment on SR leukemia; 15.6% in the experiment with OVCAR-8 ovarian; 46.8% in the experiment on OVCAR-5 ovarian; -6.48% (active) with OVCAR-4 ovarian; 33.6% with SK-OV-3 ovarian; 25% in the experiment on IGROV1 ovarian. The growth with OVCAR-3 ovarian was 20.7%; in the experiment with NCI/ADR-RES ovarian, 0.488% (active).

With `O=C(c1ccccc1)C(Br)[N+](=O)[O-]` (centres undefined), the growth with SR leukemia was 5.17% (active); with OVCAR-8 ovarian it was 83.9%; in the experiment on OVCAR-5 ovarian, 96.4%; in the experiment on OVCAR-4 ovarian, 104%; in the experiment with SK-OV-3 ovarian, 79.9%; in the experiment on IGROV1 ovarian, 103%. For the same compound, the growth in the experiment with OVCAR-3 ovarian is 101%; with HS 578T breast, 91.3%; in the experiment with NCI/ADR-RES ovarian, 101%.

Turning to `CCCCCCCCCCCCCCCCSC(=NCC)NCC`, the growth in the experiment with SR leukemia was -43.3% (active); with OVCAR-8 ovarian, -15.4% (active); in the experiment with OVCAR-5 ovarian, 44.5%; in the experiment on OVCAR-4 ovarian, 2% (active); in the experiment on SK-OV-3 ovarian, 72.1%; with IGROV1 ovarian it was -89.3% (active). The growth in the experiment on OVCAR-3 ovarian was -18.1% (active); in the experiment with HS 578T breast it was 66.1%; in the experiment on NCI/ADR-RES ovarian, 25.4%.

Regarding `CCOc1ccc(C(C[N+](=O)[O-])Sc2ccccc2N)cc1` (centres undefined), the growth with SR leukemia was 4.9% (active); in the experiment on OVCAR-8 ovarian it was 53.5%; with OVCAR-5 ovarian, 81.9%; with OVCAR-4 ovarian, 83.1%; with SK-OV-3 ovarian it was 72.6%; in the experiment on IGROV1 ovarian, -34.9% (active). Moreover, the growth in the experiment on OVCAR-3 ovarian is 32.2%; in the experiment with HS 578T breast it was 43.6%; in the experiment on NCI/ADR-RES ovarian, 72.6%.

In the case of `Clc1ccccc1C(c1ccccc1)(c1ccccc1)n1ccnc1`, the growth was 19.2% in the experiment with SR leukemia; 29.1% in the experiment with OVCAR-8 ovarian; 57.8% in the experiment with OVCAR-5 ovarian; 33.2% in the experiment on OVCAR-4 ovarian; 69.3% with SK-OV-3 ovarian; 55.5% in the experiment with IGROV1 ovarian. Besides, the values for the growth in the experiment with OVCAR-3 ovarian, in the experiment on HS 578T breast and in the experiment with NCI/ADR-RES ovarian were 29.3%, 58.2% and 33.1%, respectively.

For the compound `O=Nc1ccc2ccccc2c1O`, the growth is 60.1% in the experiment with SR leukemia; 6.45% (active) with OVCAR-8 ovarian; 81.8% in the experiment on OVCAR-5 ovarian; 35.2% in the experiment on OVCAR-4 ovarian; 95% in the experiment with SK-OV-3 ovarian; 53.2% with IGROV1 ovarian. In addition, the growth in the experiment on OVCAR-3 ovarian was 2.86% (active); in the experiment with HS 578T breast, 51%; in the experiment with NCI/ADR-RES ovarian, 6.37% (active).

As to `COC(=O)[C@]1(C)CCC[C@]2(C)c3ccc(C(C)C)cc3C(=O)[C@@H](Br)[C@@H]12`, the growth in the experiment on SR leukemia is 65.6%; in the experiment with OVCAR-8 ovarian, 77.9%; in the experiment with OVCAR-5 ovarian, 113%; with OVCAR-4 ovarian it was 82.3%; in the experiment on SK-OV-3 ovarian it was 96.9%; in the experiment with IGROV1 ovarian, 111%. Moreover, the figures for the growth in the experiment on OVCAR-3 ovarian, with HS 578T breast and with NCI/ADR-RES ovarian were 95.4%, 98% and 96.7%, respectively.

For `O=C1C=CC(O)=CC1=P(c1ccccc1)(c1ccccc1)c1ccccc1`, the growth with SR leukemia is 78.8%; with OVCAR-8 ovarian, 92.4%; with OVCAR-4 ovarian, 94%; with SK-OV-3 ovarian, 91.5%; in the experiment with OVCAR-3 ovarian it was 102%; with HS 578T breast, 83.2%. In addition, the growth with NCI/ADR-RES ovarian was 102%.
